High-throughput results as filed in PubChem.
CSC inhib: blocks cancer stem cells. cancer stem cell-like cells viability, luminescence. inhibition, % at 7.5 µM. 300,000 tested, 1.1% active; in the data active = inhibition above about 75%; inconclusive = no clear call, values can overlap the other calls; tested in HMLE shEcad cells
aSyn 5UTR inh: MLPCN primary screen, SNCA 5' untranslated region | alpha-synuclein 5'UTR reporter, inhibitor activity | inhibition, % (tested at 7.5 µM) | 300,000 tested, 0.82% active | AID 1813; in the data active = inhibition above about 60%; inconclusive = no clear call, values can overlap the other calls;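 note: H4 neuroglioblastoma cells stably carrying SNCA 5'UTR luciferase fusion; 0% = DMSO wells and 100% = positive control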
SKKanGAS inh: blocks kanamycin growth of S. pyogenes SKKanGAS strain; BacTiter-Glo, 6 h; inhibition, % at 7.5 µM; 300,000 tested, 1.3% active;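 active = mean replicate score, as percent of positive control median, at least 50; inconclusive = mean below 50 but one replicate at or above 50; inactive = mean and every replicate below 50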;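 note: strain carries kanamycin resistance gene driven by streptokinase promoter and grows in 40 µg/ml kanamycin; loss of luminescence reflects streptokinase promoter inhibition or plain growth inhibition; 0% = median of DMSO wells and 100% = positive control at its reference dose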
KLF5 inhibitor: suppresses KLF5 promoter-driven expression; DLD-1 KLF5 promoter-luciferase reporter, luminescence; inhibition, % at 5 µM; 290,000 tested, 0.23% active;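 active = inhibition above a per-plate limit of that plate's mean compound inhibition plus 3 SD, cut at about 60% in these data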;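 note: 0% = DMSO wells and 100% = LY294002 at 200 µM; higher means less KLF5 promoter-driven luciferase light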
IEC-6 tox-1: kills IEC-6 intestinal cells in KLF5 counter-screen; 290,000 tested, 0.78% active; IEC-6 cytotoxicity, luminescence viability; inhibition, % at 5 µM;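 note: 0% = plate median of test compound wells and 100% = cytotoxic reference compound wells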
KLF5 confirm: confirmation of KLF5 inhibitors. inhibition, % at 4 µM. shares compounds with KLF5 inhibitor. 610 tested, 79% active. AID 1834. DLD-1 KLF5 promoter firefly luciferase reporter, luminescence;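 active = inhibition above a set limit taken from the earlier primary screen, cut at about 63% in these data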;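 note: 0% = DMSO wells and 100% = LY294002 at 200 µM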
IEC-6 tox-2: counter-screen for KLF5 inhibitors: cytotoxicity in rat IEC-6 cells | shares compounds with KLF5 inhibitor | IEC-6 rat intestinal cells, viability luminescence | inhibition, % at 4 µM | 610 tested, 56% active | AID 1905; in the data active = inhibition above about 23%;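 note: cells exposed to compounds for 48 hours before viability read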
IEC-6 tox confirm: IEC-6 cytotoxicity, confirmation assay; IEC-6 rat intestinal epithelial viability, luminescence; inhibition, % at 5 µM; 1,900 tested, 63% active; shares compounds with IEC-6 tox-1;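 note: 0% = vehicle and 100% = reference cytotoxic drug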
* hit, by the source's call; ? = inconclusive; . = not tested or not shown. An excerpt weighted towards active compounds, which were near 3% of everything screened. Cut-off read from the data, not from the text of the source, unless noted: active = inhibition above about 22%; inactive = the rest.

SMILES | CSC inhib | aSyn 5UTR inh | SKKanGAS inh | KLF5 inhibitor | IEC-6 tox-1 | IEC-6 tox confirm | others
COc1cc(C(=O)N2CCN(c3cccc(C)c3C)CC2)cc(OC)c1OC | 61 | ? | -7 | 72* | 82* | 58* | KLF5 confirm=75*;IEC-6 tox-2=59*
COc1ccc(OC)c(Nc2cc(-c3ccccc3)nc(N)n2)c1 | 53 | 68* | 5 | 65* | 89* | 57* | KLF5 confirm=71*;IEC-6 tox-2=58*
COC(=O)c1ccc(NS(=O)(=O)c2cc(-c3cc(C)no3)ccc2OC)cc1 | 61 | -26 | -6 | 50 | 63* | 40*
CCOc1ccccc1NC(=O)NC(C)c1ccncc1 (stereo not given) | -18 | -25 | -4 | -8 | 4 | .
O=C(NCc1cccnc1)c1ccc(NC(=O)c2ccc([N+](=O)[O-])cc2)cc1 | -2 | 24 | -4 | -20 | 87* | 59*
CC(=O)c1sc(NC(=O)c2ccccc2)nc1-c1ccccc1 | 22 | -139 | 4 | -184 | -7 | .
CCCCCCCCn1ccc(=N)cc1 | 25 | 62* | 9 | 68* | 43* | 43* | KLF5 confirm=53;IEC-6 tox-2=48*
Cc1cc(=O)oc2cc(OCC(=O)N/N=C/c3ccccc3O)ccc12 | . | 13 | 8 | 9 | -4 | .
O=C1[C@@H]2Cc3c([nH]c4ccccc34)C(c3ccc([N+](=O)[O-])cc3)N2C(=O)CN1C1CC1 (stereo not given in full) | 7 | -34 | 13 | 69* | 80* | 50* | KLF5 confirm=75*;IEC-6 tox-2=45*
O=C1CCCN1c1ccc(S(=O)(=O)Nc2ccc3c(c2)OCCO3)cc1 | 42 | -1 | 7 | 78* | 79* | 50* | KLF5 confirm=70*;IEC-6 tox-2=41*
CCS(=O)(=O)c1ncc(Cl)c(C(=O)Nc2ccc(S(=O)(=O)N(C)c3ccccc3)cc2)n1 | 98* | 78* | -52 | 85* | 101* | 28* | KLF5 confirm=4;IEC-6 tox-2=6
O=c1c2ccccc2cnn1Cc1n[nH]c(=S)n1-c1ccccc1Cl | -59 | 28 | -2 | -38 | 5 | .
C=CCN1C(=O)N/C(=C/c2ccc(N3CCOCC3)o2)C1=O | 15 | -14 | -4 | -4 | 32* | 0
O=C(Nc1ccccc1F)NC1CC1 | 1 | 1 | 7 | -32 | -4 | .
CS(=O)(=O)N(CC(=O)N1CCN(Cc2ccccc2)CC1)c1cccc([N+](=O)[O-])c1 | -21 | 4 | 7 | -28 | 3 | .
NNC(=O)c1cc(-c2cccs2)nc2ccccc12 | 1 | -2 | 2 | 26 | 32* | 3
Cc1cc(C)c2sc(N(CCCN(C)C)C(=O)c3ccc(S(=O)(=O)N4CCc5ccccc5C4)cc3)nc2c1 | 14 | 30 | 10 | . | . | .
Cc1ccc2oc(C(=O)NCc3ncc(C)[nH]3)c(C)c2c1 | 39 | -37 | -1 | 3 | 34* | 21
NS(=O)(=O)c1ccc(CCNC(=O)c2cc([N+](=O)[O-])ccc2N2CCCCC2)cc1 | -7 | 2 | 3 | -20 | -2 | .
Cc1nc2cc(-c3ccc(Br)cc3)[nH]n2c(=O)c1Cl | . | -74 | 12 | -75 | 30* | 13
O=S(=O)(c1ccc(Cl)cc1)N1CCN=C1SCc1cccc(Cl)c1 | -8 | -6 | -14 | -15 | 8 | .
Cc1ccc(S(=O)(=O)N2CCCC2CNC(=O)c2ccc(F)c(F)c2)cc1 (stereo not given) | -17 | 15 | 1 | . | . | .
COc1ccc(S(=O)(=O)N2CCCC2C(=O)n2nc(C)cc2C)cc1 (stereo not given) | 3 | -38 | 1 | -10 | 4 | .
CCOc1ccccc1C(=O)N1CCN(c2cccc(Cl)c2)CC1 | 63 | 95* | -6 | 85* | 92* | 67* | KLF5 confirm=109*;IEC-6 tox-2=75*
CC(C)(C)c1ccc(-c2cn(-c3ccc(Br)cc3)c3[n+]2CCCS3)cc1 | . | -8 | 10 | 35 | 50* | 51*
SMILES | CSC inhib | aSyn 5UTR inh | SKKanGAS inh | KLF5 inhibitor | IEC-6 tox-1 | IEC-6 tox confirm | others
Cc1nc2ncccn2c1-c1csc(Nc2ccc(O)cc2)n1 | . | -67 | -10 | -80 | 25* | 7
Cc1nnc(SCC2=C(C(=O)O)N3C(=O)C(NC(=O)Cc4ccccc4)C3SC2)s1 (stereo not given) | -6 | . | . | . | . | .
COc1ccc(C(=O)NCCc2nnc3ccc(SCC(=O)Nc4ccccc4F)nn23)cc1 | -17 | 20 | -2 | -8 | 0 | .
CC(=O)NC1=C(N(C)C2CCS(=O)(=O)C2)C(=O)c2ccccc2C1=O (stereo not given) | 5 | 10 | 2 | -43 | 0 | .
Oc1ccc(Nc2nc(-c3ccccc3F)nc3ccccc23)cc1 | 2 | 28 | 8 | -17 | 15 | .
Brc1cccc(-c2nc3cccnc3nc2-c2cccc(Br)c2)c1 | 26 | -7 | 0 | -25 | 5 | .
COc1ccc(NC2=NCC(Cc3ccc(Br)cc3)S2)cc1 (stereo not given) | 64 | 1 | ? | -38 | 4 | .
COc1cc(C2=NOC(C(=O)NCc3ccco3)C2)cc(OC)c1OC (stereo not given) | 65 | 12 | -1 | 27 | 26* | 44*
Cc1cc(NCCCn2ccnc2)n2ncc(-c3ccc(Cl)cc3)c2n1 | 42 | ? | -3 | -117 | 33* | 27*
CC1Oc2ccccc2N(CC(=O)N2CCCCCC2)C1=O (stereo not given) | -2 | 3 | 5 | 11 | -2 | .
Oc1ccc(N=Nc2ccccc2C(F)(F)F)c2cccnc12 | 100* | 72* | 98* | 63* | 45* | 14 | KLF5 confirm=86*;IEC-6 tox-2=8
CCOc1ccc(C2=Nn3c(nnc3-c3ccc(OC)cc3)SC2)cc1 | 49 | 84* | 11 | -5 | 34* | 52*
CCC1=Nc2cc(C(=O)NCc3ccco3)ccc2Sc2ccc(C)cc21 | 43 | 104* | 13 | 75* | 81* | 65* | KLF5 confirm=88*;IEC-6 tox-2=67*
C=CCn1c(SCc2c(C)noc2C)nc2ccccc2c1=O | ? | 80* | 5 | 58 | 83* | 57*
COc1ccccc1/C=N/NC(=O)C(=O)Nc1ccccc1OC(F)(F)C(F)F | -5 | -7 | 1 | -32 | 4 | .
CCOC(=O)c1ccc(NS(=O)(=O)c2c(N)n(C)c(=O)n(C)c2=O)cc1 | 15 | 1 | 9 | . | . | .
O=C(Cc1ccc(Cl)cc1)NNC(=O)C1CC=CCC1C(=O)O (stereo not given) | -17 | 12 | -7 | -12 | 3 | .
Cn1c(COc2ccc([N+](=O)[O-])cc2)nnc1SCC(=O)NCC1CCCO1 (stereo not given) | . | -6 | 3 | -34 | 3 | .
O=S1(=O)CC(O)C(N=Nc2c(O)n(Cc3ccccc3)c3ccccc23)C1 (stereo not given) | -12 | 7 | -4 | 17 | 1 | .
COc1cc2c(cc1OC)C(C)N(C(=O)Nc1cc(C)cc(C)c1)CC2 (stereo not given) | . | -38 | 0 | 63* | 76* | 55* | KLF5 confirm=80*;IEC-6 tox-2=55*
COC(=O)COc1ccc(NC(=O)C(c2ccccc2)c2ccccc2)cc1 | 20 | -2 | -3 | -18 | 25* | 0
CCc1ccc(/C=N/NC(=O)c2cc(C3CC3)nc3ccccc23)s1 | -6 | 15 | 4 | 27 | 34* | 54*
CCCCCCCCCCn1ccc(=N)cc1 | 36 | 106* | 30 | 86* | 66* | 72* | KLF5 confirm=70*;IEC-6 tox-2=62*
Cc1ccc(-n2ncc(C(=O)Nc3cc(Cl)ccc3Cl)c2C2CCNCC2)cc1 | 17 | -20 | 6 | -33 | -2 | .
